Data taken from PubChem BioAssay (EPA / NIEHS).
Calls of active or inactive are those of the source. Rule for the calls: active = hit-call score of the fitted dose curve at least 0.9, where 1 is the maximum; inactive = score below 0.9.

Assay: CCTE_Deisenroth_DEVTOX-GLR_Pluri_CellCount: Viability Assessment in CCTE's DevTox GLR-Pluri Assay Evaluation of Total Cell Counts, Deisenroth Lab (AID 2284430)
Summary of the method: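 RUES2-GLR human pluripotent cells, seeded 24 h, then differentiated 48 h with two chemical exposures 24 h apart; 10-point series 1 nM - 200 uM. Fixed, nuclear-stained, imaged (5 fields/well); nuclei count as % change vs 0.2% DMSO.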

## NC(=O)c1ccc(N)nc1
  outcome: inactive
